Experimental data taken from PubChem BioAssay (NCI).
This is part of a sample that, as a whole, favours compounds with a hit. Of some 83,000 tested, about 20% had one in any assay.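 Growth was measured after 48 h exposure to one concentration of compound in 96-well plates. Values under 10 count as active.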 Calls of active or inactive are those of the source.

Tests used:
Test in all cases: NCI-60 one-dose screen, 48 h (100 = growth as untreated, 0 = no growth, -100 = all killed)
Details in all cases: 10 µM unless noted
[1] = system: SK-MEL-2 melanoma
[2] = system: EKVX NSCLC
[3] = system: SN12C renal
[4] = system: UO-31 renal
[5] = system: TK-10 renal
[6] = system: ACHN renal
[7] = system: CAKI-1 renal
[8] = system: A498 renal
[9] = system: CCRF-CEM leukemia
[10] = system: MOLT-4 leukemia

Measured: growth

O=C(NNc1nc2cc(F)cc(F)c2n2cccc12)c1cccnn1
inactive: [1] 20.8% | [3] 18.5% | [4] 15.4% | [5] 42.4% | [6] 10.3% | [7] 12.4%
active: [2] 9.18% | [8] 4.83% | [9] 6.41% | [10] 7.32%

Cc1csc(/N=C(N)/N=C(\N)c2cccc(C#N)c2)n1
inactive: [1] 47.8% | [2] 82.8% | [3] 92.3% | [4] 76.3% | [5] 168% | [6] 84.9% | [7] 53.9% | [8] 69.4% | [9] 82.7% | [10] 85.6%

CC(=C(c1ccc(OCCCN(C)C)cc1)c1ccc(OCCCN(C)C)cc1)c1ccc(Cl)cc1
inactive: [1] 99.3% | [2] 94.7% | [3] 85.5% | [4] 88.5% | [5] 96.5% | [6] 92.6% | [7] 92.6% | [8] 79.2% | [9] 66.8% | [10] 65.3%

O=C1[C@@H]2Cc3c([nH]c4ccccc34)[C@H](c3ccc(Br)cc3)N2C(=O)CN1C1CCN(Cc2c(Cl)cccc2Cl)CC1
inactive: [1] 99.8% | [2] 88.4% | [3] 92.5% | [4] 67.7% | [5] 132% | [6] 91.2% | [7] 67.6% | [8] 103% | [9] 88.8% | [10] 65.9%

CS(=O)(=O)c1ccc(/C(=N/N=C(N)N)c2ccc(Cl)cc2)cc1
inactive: [1] 93.7% | [2] 91% | [3] 95.7% | [4] 84.4% | [5] 76.1% | [6] 99.1% | [7] 59.5% | [8] 76.9% | [9] 94.3% | [10] 99.1%

Cc1ccc(-c2csc(N/N=C/c3cccs3)n2)cc1
inactive: [1] 111% | [2] 65.2% | [3] 100% | [4] 75.1% | [5] 151% | [6] 90.4% | [7] 87.4% | [8] 116% | [9] 91.9% | [10] 86.7%

CN(C)c1ccc(-c2cc(-c3c[nH]c4ccccc34)nc(N)c2C#N)cc1
inactive: [2] 61.8% | [3] 43.1% | [4] 44.6% | [5] 72.9% | [6] 47.1% | [7] 24.1% | [9] 30% | [10] 35.4%
active: [1] -0.536% | [8] -0.675%

N#Cc1c(-c2ccc(F)cc2)cc(-c2c[nH]c3ccccc23)nc1-c1c[nH]c2ccccc12
inactive: [1] 96.1% | [2] 92.8% | [3] 98.8% | [4] 84.7% | [5] 128% | [6] 102% | [7] 92.5% | [8] 89.4% | [9] 102% | [10] 103%

Cc1ccc2c(n1)C(=O)C(Cl)=C(Nc1cccc(C(F)(F)F)c1)C2=O
inactive: [1] 99.7% | [2] 58.1% | [3] 85.8% | [5] 127% | [7] 81.8% | [8] 86%
active: [4] -67.7% | [6] -96.2% | [9] 4.32% | [10] 6.52%

O=C(Nc1ccc(Cl)c(C(F)(F)F)c1)Nc1ccc2oc(=O)ccc2c1
inactive: [1] 71.2% | [2] 35.2% | [3] 31.9% | [4] 31.3% | [5] 70.4% | [6] 10.2% | [7] 36.1% | [8] 33% | [9] 25.5% | [10] 28.2%

O=C(Nc1cccc(C(F)(F)F)c1)N1CCN(c2cc(-c3cn(-c4ccccc4)nc3-c3cccc(O)c3)ccn2)CC1
inactive: [1] 43.7% | [2] 42% | [3] 49% | [4] 25.3% | [5] 63.3% | [6] 39.2% | [7] 51.8% | [8] 49.4% | [9] 21.5% | [10] 18.9%

O=C(Nc1ccccc1)Nc1nc2ccc([N+](=O)[O-])cc2[nH]1
inactive: [1] 53.9% | [2] 43.6% | [3] 62.7% | [4] 44.2% | [5] 39.1% | [6] 37.6% | [7] 27.1% | [8] 11.1% | [9] 52.2% | [10] 55.7%

CC(C)(C)Nc1nc2c(OCCc3ccccc3)cccn2c1-c1cccc(Oc2ccccc2)c1
inactive: [2] 13.5% | [3] 12.3% | [5] 21.8% | [8] 16.2% | [9] 15%
active: [1] -26.2% | [4] 5.5% | [6] 7.39% | [7] 8.12% | [10] 5.42%

CCn1c2ccc(/C=N/N(C)S(=O)(=O)CCN(C)C)cc2c2cc(/C=N/N(C)S(=O)(=O)CCN(C)C)ccc21
inactive: [1] 107% | [2] 94.7% | [3] 33.3% | [4] 47.5% | [5] 142% | [6] 70.2% | [7] 48.1% | [8] 85.3% | [9] 19.4% | [10] 15.1%

COc1ccc(/C=N/NC(=O)CSc2nc(-c3cnccn3)cc(-c3cccs3)c2C#N)cc1
inactive: [1] 89% | [2] 78.2% | [3] 64% | [4] 101% | [5] 98.7% | [6] 74% | [7] 48.3% | [8] 79% | [9] 86.1% | [10] 73.8%

O=C(CSc1nc2ccccc2c(=O)n1-c1ccc(S(=O)(=O)Nc2ccc(Cl)nn2)cc1)Nc1ccc(S(=O)(=O)Nc2ccc(Cl)nn2)cc1
inactive: [1] 120% | [2] 99.8% | [3] 106% | [4] 87.9% | [5] 106% | [6] 98.2% | [7] 91.9% | [8] 104% | [9] 101% | [10] 97.6%

O=C1CSC(c2cn(-c3ccccc3)nc2-c2ccc(Cl)cc2)N1c1ccccc1 (stereo not given)
inactive: [1] 112% | [2] 98.8% | [3] 114% | [4] 83.8% | [5] 118% | [6] 104% | [7] 92.3% | [8] 125% | [9] 103% | [10] 114%

Cc1ccc(CSC2=C(Cl)CN(c3ccc(Cl)cc3)C2=O)cc1
inactive: [1] 104% | [2] 104% | [3] 104% | [4] 78.6% | [5] 115% | [6] 107% | [7] 94.5% | [8] 113% | [9] 106% | [10] 110%

COc1ccc([C@H]2C(=O)N(c3cc(OC)c(OC)c(OC)c3)[C@@H]2c2ccc(OC)c(O)c2)cc1
inactive: [2] 46.1% | [3] 30.4% | [4] 26.9% | [5] 110% | [6] 28.4% | [7] 24.5% | [9] 18.9% | [10] 13.4%
active: [1] 9.11% | [8] -29.9%

CCCCCCNC(=O)Oc1ccc(/C(=C(/C)c2ccc(Cl)cc2)c2ccc(OCCN3CCCCCC3)cc2)cc1
inactive: [1] 108% | [2] 76.8% | [3] 70% | [4] 51.8% | [5] 95.8% | [6] 87.3% | [7] 64.9% | [8] 74.5% | [9] 46.2% | [10] 33.3%

O=C(CCCCCCNC(=O)C(O)(O)C(F)(F)F)Nc1ccc(-c2ccccc2)cc1
inactive: [2] 34.2% | [3] 14.6% | [9] 23.6% | [10] 14.1%
active: [1] -37.4% | [4] -1.11% | [5] 5.83% | [6] -18.3% | [7] 2.61% | [8] -7.85%

O=C1C(SCc2ccccc2)=C(Cl)CN1c1ccc(Cl)cc1
inactive: [1] 79.9% | [2] 106% | [3] 100% | [5] 111% | [6] 98.1% | [7] 90.7% | [8] 114% | [9] 70.8% | [10] 68%
active: [4] -88.1%

Cc1ccc(/C=N/Nc2nc(Nc3ccccc3)nc(Nc3ccc(S(N)(=O)=O)cc3)n2)cc1
inactive: [1] 77.8% | [2] 78.1% | [3] 82.5% | [4] 68.1% | [5] 94.5% | [6] 61.2% | [7] 61% | [8] 54.7% | [9] 42% | [10] 40.4%

CN(C)c1ccc(/C=N/Nc2nc(N/N=C/c3ccc(N(C)C)cc3)nc(N3CCCCC3)n2)cc1
inactive: [1] 111% | [2] 97% | [3] 50.4% | [4] 80.3% | [5] 118% | [6] 32.4% | [7] 89.9% | [8] 115% | [9] 25.8% | [10] 12.1%

CNC(=O)c1cc(N2CCc3cc(NC(=O)Nc4ccc(N5CCN(C)CC5)c(C(F)(F)F)c4)ccc32)ccn1
inactive: [1] 99.4% | [2] 82.3% | [3] 100% | [4] 88.7% | [5] 134% | [6] 85.6% | [7] 79.9% | [8] 76.9% | [10] 17.3%
active: [9] 5.44%

N#Cc1cnc2ccc(-c3cnc4n[nH]nc4c3)cc2c1N1CCc2cc(F)c(Cl)cc21
active: [1] -22.6% | [2] 3.17% | [4] 2.18% | [5] -11.4% | [7] 6.12% | [8] -11.8% | [10] -1.31%
inactive: [3] 14.8% | [6] 13.6% | [9] 10.6%
